Compound in this assay: CC(C)c1cccc(C(C)C)c1N1C(=O)c2ccc(O)cc2C1=O
In words: BioMAP readout fold decrease vs vehicle (vehicle/treated); higher = stronger decrease of the readout vs vehicle (values <1 mean increase). The method, then:
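BioSeek BioMAP human primary cell (co-)culture systems (3C, 4H, LPS, SAg, BE3C, CASM3C, hDFCGF, KF3CT) treated with 5HPP-33 at 1.48, 4.44, 13.3 and 40 µM. Read-outs are protein levels by ELISA, proliferation and SRB total protein. Duplicate rows per assay are averaged as replicates. Tested in ToxCast Phase II for this study; exposure time not stated.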

± gives the standard deviation of the averaged measurements.
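Further: Co-cultures of keratinocytes, bronchial epithelial and smooth muscle cells, fibroblasts, HUVECs and PBMCs under stimuli like LPS, TNF-α, IFN-γ, IL-1β, TGF-β or EGF, SRB reflecting cytotoxicity.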

For the target KF3CT_ICAM1, the “BioMAP readout fold decrease” value (1.48 µM) is 0.999 ± 0.092, the “BioMAP readout fold decrease” value (4.44 µM) stood at 1.03 ± 0.037, the “BioMAP readout fold decrease” value (13.3 µM) came to 0.9245 ± 0.0078 and the “BioMAP readout fold decrease” value (40 µM) came out at 1.08 ± 0.062.
Turning to KF3CT_MMP9, the “BioMAP readout fold decrease” value runs as follows: (1.48 µM) 0.991 ± 0.0099; (4.44 µM) 1.17 ± 0.028; (13.3 µM) 1.45 ± 0.081; (40 µM) 4.32 ± 0.16.
As to 4H_SRB, the “BioMAP readout fold decrease” value is, setting by setting: (1.48 µM) 1.05 ± 0.014; (4.44 µM) 1.12 ± 0.016; (13.3 µM) 1.25 ± 0.031; (40 µM) 1.44 ± 0.041.

The record behind these values is the supplement of paper PMC3616981.
